From PubChem BioAssay
Activity calls are given as the source filed them.

What was measured:
[1] = test system: Human papillomavirus type 1a protein E7 (residues 44-93); experiment: small molecules binding HPV E7 44-93 – biochemical, small-molecule microarray, residues 44-93, 635 nm fluorescence, primary screen (AID 1108); details: fluorescence 635 nm, higher = more signal;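 also: E7 fragment applied at 1 µg/mL in TBST for 1 h at 4 C; score combines spot fluorescence with its signal to noise ratio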
[2] = hepatitis C replication reporter changes, two-sided – Huh7 cells, luciferase reporter, HCV replication inhibitor project, primary screen (AID 1109); details: Huh7 HCV replicon luciferase reporter, 48 h; higher = more signal;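 also: huh7 hepatoma cells harbouring a luciferase neomycin HCV replicon reporter; luciferase luminescence as measure of HCV replicon replication; test concentration not given here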
[3] = target: Left-right determination factor 2 (Homo sapiens) (UniProt O00292); experiment: small molecules binding LEFTY2 protein – biochemical, small-molecule microarray, 635 nm fluorescence scan, primary screen (AID 1110); details: higher = more signal
[4] = target: Calmodulin-1 (Homo sapiens) (UniProt P0DP23); experiment: small molecules binding calmodulin-1 with EGTA – biochemical, small-molecule microarray, Cy5-labelled CALM1, profiling panel (AID 1111); details: Cy5-CALM1 binding fluorescence, higher = more signal;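 also: labelled calmodulin applied in Tris saline Tween buffer holding calcium plus EGTA and DTT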
[5] = target: Calmodulin-1 (Homo sapiens) (UniProt P0DP23); experiment: small molecules binding Ca-loaded calmodulin-1 – biochemical, small-molecule microarray, Cy5-labelled CALM1, plus calcium, artefact control for SMM control-protein annotation, profiling panel (AID 1112); details: Cy5-CALM1 binding fluorescence, higher = more signal;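 also: score merges spot fluorescence with signal to noise from triplicate slides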
[6] = probe aWnt5a binding to arrayed compounds – biochemical, biotinylated probe, 635/667 nm fluorescence, primary screen (AID 1113); details: small-molecule microarray, higher = more signal;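 also: score merges 667 nm fluorescence intensity with signal-to-noise per printed feature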
[7] = probe aShh binding to arrayed compounds – biochemical, biotinylated probe, 635/667 nm fluorescence, primary screen (AID 1114); details: small-molecule microarray, higher = more signal;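 also: probe is biotin-labelled aShh protein from a stem cell growth factor screen; measures binding of labelled protein to compounds printed on the slide; score merges feature fluorescence at 667 nm with signal-to-noise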
[8] = probe aNog binding to arrayed compounds – biochemical, biotinylated probe, 635/667 nm fluorescence, primary screen (AID 1115); details: small-molecule microarray, higher = more signal;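 also: probe is biotinylated aNog protein used at 0.15 µg/mL for 1 h at 4 C; z-score combines 667 nm fluorescence of each spot with its signal to noise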
[9] = target: Torsin-1A-interacting protein 1 (Homo sapiens) (UniProt Q5JTV8); experiment: compound microarray binding of lysate hLAP1 – cell lysate, small-molecule microarray, COS7 lysate, 635/667 nm fluorescence, primary screen (AID 1116); details: 635 nm fluorescence, higher = more signal
[10] = target: Alpha-bungarotoxin (Bungarus multicinctus) (UniProt P60615); experiment: compounds binding labelled alpha-BTX control protein – biochemical, small-molecule microarray, Alexa647 label, 635/667 nm fluorescence, artefact control for SMM control protein annotation, profiling panel (AID 1117); details: alpha-BTX-A647 binding fluorescence, higher = more signal
Albumin (Bos taurus) = Albumin (Bos taurus) (UniProt P02769); experiment: compounds binding labelled BSA control protein – biochemical, small-molecule microarray, Alexa647 label, 635/667 nm fluorescence, artefact control for SMM control protein annotation, profiling panel (AID 1118); details: BSA-A647 binding, fluorescence 635 nm, higher = more signal;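 also: score merges 667 nm emission intensity and signal-to-noise per printed compound spot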
[11] = probe aXIP binding to arrayed compounds – biochemical, NeuroSMM set, 635/667 nm fluorescence, primary screen (AID 1119); details: small-molecule microarray, higher = more signal, called active from +8 up or from −8 down;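 also: probe is the protein aXip251-270 applied at 1 µg/mL to compound-printed slides; binding of probe to printed compounds measured as 667 nm fluorescence plus signal to noise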
[12] = probe aNOTCH3 binding on compound microarray – biochemical, small-molecule microarray, 635/667 nm fluorescence, primary screen (AID 1120); details: higher = more signal;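 also: probe is a biotin-tagged antibody raised against NOTCH3 rather than NOTCH3 protein; score merges spot fluorescence near 667 nm with spot signal to noise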
[13] = probe aNOTCH2 binding on compound microarray – biochemical, small-molecule microarray, 635/667 nm fluorescence, primary screen (AID 1121); details: higher = more signal;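 also: score merges feature fluorescence read at 667 nm with its signal to noise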
[14] = target: Carbonic anhydrase 2 (Homo sapiens) (UniProt P00918); experiment: compounds binding carbonic anhydrase 2 – biochemical, small-molecule microarray, Alexa647-labelled CAII, profiling panel (AID 1122); details: CAII-A647 binding fluorescence, higher = more signal
[15] = COS7 lysate on small-molecule microarray, probe aHis, 635 nm (AID 1123); details: COS7 cell lysate, fluorescence, higher = more signal;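 also: z-score combines 667nm fluorescence intensity with signal-to-noise per printed compound spot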
[16] = probe aLAP1 signal on lysate-treated microarray – cell lysate, small-molecule microarray, COS7 lysate, primary screen (AID 1124); details: probe aLAP1, fluorescence, higher = more signal;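 also: lysate comes from COS7 cells expressing LAP1 and is applied at 0.3 µg/mL; score merges spot fluorescence near 667 nm with signal-to-noise over triplicate slides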
Sam68 (KHDRBS1) = experiment: compounds binding KHDRBS1 protein – biochemical, small-molecule microarray, 635 nm fluorescence, primary screen (AID 1125); details: higher = more signal;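 also: score merges 667 nm channel intensity with signal to noise over triplicate slides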
[17] = test system: Chordin-like protein 2 (CHRDL2); experiment: compounds binding chordin-like 2 – biochemical, small-molecule microarray, 635 nm fluorescence, primary screen (AID 1126); details: fluorescence 635 nm, higher = more signal;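 also: printed compound slides probed with Chrdl2 protein at 4 µg/mL for 1 h at 4 C; score merges 667 nm emission intensity with signal to noise over three replicate slides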
[18] = target: Concanavalin-A (Canavalia ensiformis) (UniProt P02866); experiment: compounds binding concanavalin A lectin – biochemical, small-molecule microarray, Alexa647 label, 635 nm, artefact control for SMM control protein annotation, primary screen (AID 1127); details: ConA-A647 binding fluorescence, higher = more signal;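 also: z combines 667 nm emission intensity with signal-to-noise across three replicate slides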
Chain of Concanavalin-A (Canavalia ensiformis) (P02866 whole entry, looked up): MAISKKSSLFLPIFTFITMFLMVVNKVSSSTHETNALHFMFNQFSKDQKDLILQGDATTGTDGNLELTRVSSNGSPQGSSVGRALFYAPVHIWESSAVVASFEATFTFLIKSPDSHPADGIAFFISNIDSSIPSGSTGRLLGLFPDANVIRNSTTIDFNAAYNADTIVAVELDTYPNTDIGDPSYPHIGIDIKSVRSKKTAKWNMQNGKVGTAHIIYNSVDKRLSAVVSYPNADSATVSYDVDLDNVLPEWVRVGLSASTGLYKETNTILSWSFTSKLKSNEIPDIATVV

Chain of Albumin (Bos taurus) (P02769 whole entry, looked up): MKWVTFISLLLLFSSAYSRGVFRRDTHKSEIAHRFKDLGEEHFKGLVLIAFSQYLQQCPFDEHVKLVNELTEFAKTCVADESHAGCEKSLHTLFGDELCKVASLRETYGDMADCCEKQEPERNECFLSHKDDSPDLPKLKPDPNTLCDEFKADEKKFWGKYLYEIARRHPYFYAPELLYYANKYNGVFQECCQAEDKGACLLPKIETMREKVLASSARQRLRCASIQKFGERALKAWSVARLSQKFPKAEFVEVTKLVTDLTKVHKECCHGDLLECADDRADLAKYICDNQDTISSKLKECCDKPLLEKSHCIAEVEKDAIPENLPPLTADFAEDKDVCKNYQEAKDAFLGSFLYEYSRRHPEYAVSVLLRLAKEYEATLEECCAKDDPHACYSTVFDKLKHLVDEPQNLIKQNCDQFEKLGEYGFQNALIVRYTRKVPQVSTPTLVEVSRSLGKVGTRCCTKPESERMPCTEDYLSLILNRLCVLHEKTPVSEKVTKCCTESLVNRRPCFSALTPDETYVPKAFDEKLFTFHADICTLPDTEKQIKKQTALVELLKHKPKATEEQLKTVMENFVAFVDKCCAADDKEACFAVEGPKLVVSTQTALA
Chain of Torsin-1A-interacting protein 1 (Homo sapiens) (Q5JTV8 whole entry, looked up): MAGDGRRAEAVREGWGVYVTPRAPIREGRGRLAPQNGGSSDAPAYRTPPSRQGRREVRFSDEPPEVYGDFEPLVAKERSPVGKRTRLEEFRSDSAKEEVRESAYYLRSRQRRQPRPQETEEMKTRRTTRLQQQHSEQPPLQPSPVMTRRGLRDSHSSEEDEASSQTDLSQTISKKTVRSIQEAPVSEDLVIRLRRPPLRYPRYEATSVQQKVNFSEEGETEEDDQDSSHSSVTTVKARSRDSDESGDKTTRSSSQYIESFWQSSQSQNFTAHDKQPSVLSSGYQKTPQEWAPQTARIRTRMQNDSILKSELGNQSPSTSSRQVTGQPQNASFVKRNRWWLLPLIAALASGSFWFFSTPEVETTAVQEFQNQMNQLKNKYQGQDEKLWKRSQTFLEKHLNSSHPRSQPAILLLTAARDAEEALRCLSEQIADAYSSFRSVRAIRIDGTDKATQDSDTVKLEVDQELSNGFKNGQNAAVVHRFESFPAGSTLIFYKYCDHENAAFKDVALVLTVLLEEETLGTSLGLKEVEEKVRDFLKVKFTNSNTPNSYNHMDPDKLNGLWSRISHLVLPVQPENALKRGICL
Chain of Left-right determination factor 2 (Homo sapiens) (O00292 whole entry, looked up): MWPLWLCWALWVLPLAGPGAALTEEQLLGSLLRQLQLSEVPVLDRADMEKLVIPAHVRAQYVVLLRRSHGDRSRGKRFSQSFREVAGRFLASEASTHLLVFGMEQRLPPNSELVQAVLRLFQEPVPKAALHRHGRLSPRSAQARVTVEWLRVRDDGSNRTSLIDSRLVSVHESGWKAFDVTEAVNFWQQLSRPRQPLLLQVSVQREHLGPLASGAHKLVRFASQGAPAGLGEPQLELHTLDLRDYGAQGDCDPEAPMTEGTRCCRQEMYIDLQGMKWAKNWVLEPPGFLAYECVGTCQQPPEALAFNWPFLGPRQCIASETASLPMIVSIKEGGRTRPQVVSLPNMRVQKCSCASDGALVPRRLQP
Chain of Alpha-bungarotoxin (Bungarus multicinctus) (P60615 whole entry, looked up): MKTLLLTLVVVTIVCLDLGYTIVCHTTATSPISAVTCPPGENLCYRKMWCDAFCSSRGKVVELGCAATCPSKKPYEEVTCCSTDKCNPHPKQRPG

Row | SMILES | composite z-score [1] | z-score [2] | composite z-score [3] | composite z-score [4] | composite z-score [5] | composite z-score [6] | composite z-score [7] | composite z-score [8] | composite z-score [9] | composite z-score [10] | composite z-score (Albumin (Bos taurus)) | composite Z-score [11] | composite z-score [12] | composite z-score [13] | composite z-score [14] | composite z-score [15] | composite z-score [16] | composite z-score (Sam68 (KHDRBS1)) | composite z-score [17] | composite z-score [18]
1 | Cc1cc(C)c(C(O)C2C=CC3C(=O)N(c4ccccc4)C(=O)C3N2Nc2ccc(C(C)C)cc2)c(C)c1 (stereo not given) | -0.9 | 0.437 | 0.229 | 2.15 | 1.37 | 0.0792 | 0.664 | 1.21 | 1.27 | 2.85 | 0.585 | 0.904 (inactive) | 0.331 | 0.0557 | 0.712 | 2.78 | 0.8 | 1.29 | -0.545 | 1.18
2 | CN1C(=O)C2C=CC(C(O)c3ccc(F)cc3)N(Nc3ccccc3)C2C1=O (stereo not given) | 0.793 | -0.216 | 0.0204 | 0.746 | 0.693 | -0.0165 | -0.412 | -0.305 | 0.635 | 1.62 | 0.884 | 0.21 (inactive) | 0.0562 | -0.14 | 0.721 | 1.64 | -0.481 | 0.57 | -0.623 | 0.808
3 | COCCOC(=O)N1C(=O)[C@@]2(c3cc(C#CC4=CCCCC4)ccc31)[C@H](c1ccc(OCCO)cc1)N1[C@H](c3ccccc3)[C@H](c3ccccc3)OC(=O)[C@H]1[C@@H]2C(=O)N1CCN(c2ncccn2)CC1 | 1.05 | -0.807 | 0.671 | 0.623 | 0.189 | -0.034 | -0.0146 | 0.759 | 0.835 | 0.418 | 0.737 | -0.648 (inactive) | 0.0596 | -0.158 | 0.425 | 0.477 | 0.677 | 1.31 | 0.48 | 0.713
4 | C[C@@H]1ON(c2ccc(C(=O)OC(C)(C)C)cc2)[C@H](c2ccc(O)cc2)[C@H]1C(=O)N1C(=O)OC[C@H]1Cc1ccccc1 | 0.606 | -3.77 | 0.545 | 1.35 | 0.307 | 0.0215 | -0.138 | 0.495 | 0.848 | 0.485 | 0.31 | 0.522 (inactive) | 0.0836 | -0.0449 | 0.217 | 0.58 | 0.581 | 1.31 | 0.448 | 1.03
5 | COCCOC(=O)N1C(=O)[C@@]2(c3cc(C#Cc4ccc(OC)cc4)ccc31)[C@H](c1ccc(O)cc1)N1[C@H](c3ccccc3)[C@H](c3ccccc3)OC(=O)[C@H]1[C@@H]2C(=O)N1CCCCCCC1 | 0.699 | -0.48 | 0.187 | 1.54 | 0.946 | -0.151 | 0.199 | 1.48 | 2.14 | 0.63 | 0.802 | -0.182 (inactive) | 0.7 | -0.131 | 0.466 | 2.11 | 0.575 | 0.722 | -0.508 | 0.498
6 | COCCCNC(=O)[C@@]1(Cc2ccccc2CN=[N+]=[N-])N=C(c2ccc(OCCCO)cc2)O[C@H]1c1ccccc1 | 1.47 | -2.84 | -0.0313 | 1.34 | 0.475 | 0.0257 | 0.313 | 0.999 | 1.62 | 1.52 | 0.954 | 0.443 (inactive) | 0.269 | -0.0006 | 0.254 | 2.85 | 0.832 | 1.3 | -0.751 | 1.03
